Results on 55 compounds are retold here after ChEMBL document CHEMBL4513216, “Probing the Open Global Health Chemical Diversity Library for Multistage-Active Starting Points for Next-Generation Antimalarials” (ACS Infect Dis, 2020).

SMILES strings stand for the structures. About 8,600 (12%) of roughly 69,000 compounds showed an effect of 50% or more. Many of the other results were omitted from the sample, so strong results are more common in it than they were.

The assay deals with Plasmodium berghei. The experiment in a line: Screen against P. berghei liver stage (PbLuc), transformed with Luciferase, at 10uM. Type of assay: functional, HepG2. The conditions noted are these: tested at 10 uM.
For `CNc1nc(CNC(=O)Nc2cccc(Cl)c2Cl)cs1`, the INHIBITION was -15.467%.
Under `CC(C)c1nn(C)cc1CNC1CCOc2ccccc21` (stereo not given) stands 31.8%.
With `COc1c(CNCCc2c[nH]c3cc(F)ccc23)c(C(C)C)nn1C`, the INHIBITION was 44.2%.
Turning to `COc1cc(CNCc2ccc(C(C)O)cc2)cc2c1OCO2` (stereo not given), the INHIBITION is on record as 49.3%.
With `CC(C)C[C@H](N)COc1cccc(F)c1Oc1ccc(Cl)cc1`, the INHIBITION was 87.9%.
Regarding `COc1cccc(-c2ccnc(C3CCNCC3)c2)c1`, the INHIBITION amounted to -23.8%.
In the case of `Cc1ccn(CCNC(=O)C2CCN(S(=O)(=O)c3ccc(F)cc3)C2)n1` (stereo not given), the INHIBITION is 3.91%.
Regarding `CCn1cc2c(n1)CN(Cc1cnn(C)c1)CC2COCC1CC1` (stereo not given), the INHIBITION was 63.7%.
Turning to `CO[C@@H]1CCC[C@@H](N(C)C(=O)c2cn3cc(C)ccc3n2)[C@H]1O`, the INHIBITION is -11.125%.
Under `CCC(NC(=O)c1cc(CC(C)C)nn1C)c1cccc(C)n1` (stereo not given) stands 86.7%; under `CN1CCN(Cc2nnc(C3CCN(S(C)(=O)=O)CC3)n2C)CC1`, -14.3%.
With `CCN(CC)C(=O)CN1CCC(c2nc(C)c3c(n2)N(C)CCC3)CC1`, the INHIBITION is 8.12%.
With `CSc1ccccc1NC(=O)C1CSc2ncc(C)c(=O)n2C1` (stereo not given), the INHIBITION is 60%.
Consider `Clc1ccc(CN2CCOC[C@H](Oc3cccnc3)C2)cc1`, for which the INHIBITION stood at -11.1%.
Take `CCOCc1cnc2n1CCN(C(=O)c1cn(C)c3ccccc13)C2C` (stereo not given): the INHIBITION was found to be 57.5%.
Regarding `CC(C)C(=O)N1CCCC2(C1)CN(c1nncs1)CCO2` (stereo not given), the INHIBITION was found to be 30.3%.
With `Cc1nnc(SC2CCc3ccccc3NC2=O)n1C` (stereo not given), the INHIBITION is recorded as 38.1%.
With `NC(=O)CC1CCCN(c2cncc(SCc3ccccc3)n2)C1` (stereo not given), the INHIBITION was -13.7%.
Consider `Cc1ccccc1CN1C[C@@H]2COC[C@]2(CNC(=O)C2CCC2)C1`, for which the INHIBITION was 43%.
Consider `O=C(CCc1nccs1)N1CCN(c2ccccn2)CC1`, for which the INHIBITION is given as 51.1%.
As for `CC[C@@H]1N(Cc2ccc(F)cc2)CCC[C@]12CCC(=O)N2CCOC`, the INHIBITION is on record as -69.5%.
In the case of `O=C(NCCc1cccs1)[C@]12COC[C@H]1CN(Cc1ccccn1)C2` it was 24.9%; in that of `CNc1cncc(C2CCCN2S(=O)(=O)c2cccc(F)c2)n1` (stereo not given), 14.7%.
As for `CN1C(=O)CC(c2cnn(C)c2)C12CCN(CC1CCOCC1)CC2` (stereo not given), the INHIBITION amounted to -9.74%.
As for `Cc1ccc(CN2CCc3ncnc(-c4ccoc4)c3CC2)o1`, the INHIBITION is -8.28%.
`CC(C)NC(=O)[C@H]1CCS(=O)(=O)[C@@H]2CN(c3ncccn3)C[C@H]12`: the INHIBITION is 0.164%.
Under `Clc1cc(N2CCN(C3CCOCC3)CC2)nc2[nH]ccc12` stands 5.91%; under `c1cnnc(NCC2CN(Cc3ccon3)CCO2)c1` (stereo not given), 50.5%; under `COCCN(C)C(=O)Nc1cc2c(cc1SC)OCCO2`, -34%.
Regarding `CS(=O)(=O)N1C[C@@H](NC(=O)c2ccno2)[C@@H]2OCCC[C@@H]21`, the INHIBITION is 36.7%.
As to `CCCN1CCC(c2cc(CCOc3ccc(C(F)(F)F)cc3)[nH]n2)C1` (stereo not given), the INHIBITION was determined as 58%.
Consider `CCO[C@H]1CC[C@H]2[C@H]1OCCN2C(=O)COc1ccccc1`, for which the INHIBITION is 34.9%.
On to `COc1ccc(OCCN2CCC(c3ccnn3CCO)CC2)cc1`, for which the INHIBITION is recorded as 11.4%.
As to `CCCn1cc(CN2CCCC2c2cccc(-n3ccnc3)n2)cn1` (stereo not given), the INHIBITION is 15.9%.
Consider `CCc1ccc(CN2CC[C@H]3[C@H]2CC(=O)N3Cc2cccc(C)n2)o1`, for which the INHIBITION worked out at 30.9%.
Under `COC(=O)c1cccc(C(=O)N2CCCCC2CCn2ccnc2C)c1` (stereo not given) stands 17.3%; under `O=C(O)CSc1nnc(-c2cn[nH]c2)n1-c1ccccc1Cl`, 9.87%; under `CC(Cn1ccnc1)NC(=O)NCc1ccccn1` (stereo not given), 15.34%.
On to `CCN(CCSc1ccccc1)C(=O)c1cn(C2CCC(N)CC2)nn1` (stereo not given), for which the INHIBITION came out at -56.6%.
As to `CCOCC1CN(C(=O)c2cscn2)Cc2cn(C)nc21` (stereo not given), the INHIBITION came to 17.1%.
With `CCOC(=O)N1[C@@H](c2ccco2)[C@@H](C(=O)NC)C[C@]12CCCCNC2=O`, the INHIBITION was 42.7%.
As for `COCC(c1cccc(C(F)(F)F)c1)N(C)C(=O)c1ccoc1` (stereo not given), the INHIBITION is reported as 40.49%.
For `CN1C(=O)[C@@H]2CC[C@H]1CN(C(=O)c1nnc3n1CCCCC3)C2`, the INHIBITION is reported as -89.9%.
Take `Cc1ncsc1C(=O)OCC1CCN(c2ccccc2)C1` (stereo not given): the INHIBITION came out at 89.4%.
Under `Cc1nc(CN2CCCN(C(=O)c3ccn(C)c(=O)c3)CC2)cs1` stands -12.2%; under `Cc1ccc(S(=O)(=O)N2CCc3nc(C4CCNCC4)ncc3C2)cc1`, 68.2%; under `CC(=O)NCC(=O)N1CCn2cc(CN(C)Cc3ccco3)nc2C1`, 42.5%.
In the case of `COc1ccc(NC(=O)N2CCCC2c2ccco2)c(OC)c1` (stereo not given) it was 41.5%; in that of `O=C(NCCN1CCCC1)c1cc2c(s1)CCN2c1ncccn1`, 61.1%.
In the case of `Clc1cccc(C(CNc2ncccn2)N2CCOCC2)c1` (stereo not given), the INHIBITION is reported as -14.5%.
For `O=C(NCc1ccco1)[C@@]12CCO[C@@H]1CCN(Cc1ccccn1)C2`, the INHIBITION is listed as -34.7%.
For `COc1cccc(CC2CCCN2CCCC#N)c1` (stereo not given), the INHIBITION is recorded as 34.1%.
As to `Cc1ccc(-c2nc(CN3CCC(N4CCNC4=O)CC3)co2)cc1`, the INHIBITION is 26.5%.
With `Cc1cccc(C)c1NCc1noc(C2CC2)n1`, the INHIBITION was 36.3%.
As for `CS(=O)(=O)NCCn1ccc(-c2cccs2)n1`, the INHIBITION was found to be 22.5%.
